Experimental data published in paper PMC7862700, “An all-to-all approach to the identification of sequence-specific readers for epigenetic DNA modifications on cytosine”.

Columns and labels:
Assay in all cases: DAPPL (digital affinity profiling via proximity ligation, sequencing); 10 mM Tris-HCl pH 7.5, 50 mM NaCl, 1 mM DTT, 4% glycerol, room temperature, 30 min; GST-TFs on glutathione beads, 16-mer random dsDNA library, 0.1% formaldehyde crosslink after washing; high values mean tight binding
ETV5 = ETV5 (Homo sapiens, UniProt P41161 1-510); settings: protein: recombinant; tags: N-terminal GST; dsDNA, one strand shown
ETV5, sequence (P41161 whole entry, the tested form may be a part): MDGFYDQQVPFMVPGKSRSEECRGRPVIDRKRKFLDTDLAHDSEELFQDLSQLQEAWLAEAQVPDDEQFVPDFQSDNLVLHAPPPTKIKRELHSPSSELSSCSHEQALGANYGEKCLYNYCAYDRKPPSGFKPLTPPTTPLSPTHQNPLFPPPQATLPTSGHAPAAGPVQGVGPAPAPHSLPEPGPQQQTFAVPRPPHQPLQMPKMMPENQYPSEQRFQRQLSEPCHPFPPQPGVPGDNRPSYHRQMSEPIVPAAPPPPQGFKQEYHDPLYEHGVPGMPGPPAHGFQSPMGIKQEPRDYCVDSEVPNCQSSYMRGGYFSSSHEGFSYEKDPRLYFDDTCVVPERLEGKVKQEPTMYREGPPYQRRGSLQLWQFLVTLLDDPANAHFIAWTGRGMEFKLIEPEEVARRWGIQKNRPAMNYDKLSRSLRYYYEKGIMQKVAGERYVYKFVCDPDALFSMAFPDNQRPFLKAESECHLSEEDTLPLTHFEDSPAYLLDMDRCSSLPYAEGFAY
Summary of the method: (§1)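 Yeast served to express human transcription factors as GST fusions, which were then captured on glutathione beads and labelled with DNA barcodes. Pooled with a tag-only sample, they were incubated with 200 nmole of a 16-mer random double-stranded DNA library for 30 min at room temperature in Tris/NaCl/DTT/glycerol buffer, washed, crosslinked with 0.1% formaldehyde, ligated by proximity, amplified by PCR and sequenced. Dividing each hexamer's read frequency for a factor by its frequency for the tag-only sample gives the binding signal.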

HSF1 = HSF1 (Homo sapiens, UniProt Q00613 1-529); settings: protein: recombinant; tags: N-terminal GST; chain copies: 3; dsDNA, one strand shown
HSF1, sequence (Q00613 whole entry): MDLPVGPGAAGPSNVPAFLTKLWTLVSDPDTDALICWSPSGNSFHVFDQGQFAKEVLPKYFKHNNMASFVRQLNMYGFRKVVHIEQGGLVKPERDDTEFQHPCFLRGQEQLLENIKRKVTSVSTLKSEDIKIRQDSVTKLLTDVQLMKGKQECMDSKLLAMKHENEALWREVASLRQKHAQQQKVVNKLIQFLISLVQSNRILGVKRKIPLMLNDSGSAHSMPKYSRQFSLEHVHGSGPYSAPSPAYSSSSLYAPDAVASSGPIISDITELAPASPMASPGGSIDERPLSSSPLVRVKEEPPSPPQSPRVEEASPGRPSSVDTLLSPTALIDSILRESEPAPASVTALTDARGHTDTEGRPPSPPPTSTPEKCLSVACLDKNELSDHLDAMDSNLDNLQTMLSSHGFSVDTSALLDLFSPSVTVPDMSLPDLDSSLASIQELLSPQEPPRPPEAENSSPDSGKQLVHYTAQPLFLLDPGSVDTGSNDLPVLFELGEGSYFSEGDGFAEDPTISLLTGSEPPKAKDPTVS
Summary of the method: as §1

SPIC = target: T1, SPIC (Homo sapiens, UniProt Q8N5J4 1-248); settings: protein: recombinant; tags: N-terminal GST; dsDNA, one strand shown
T1 sequence: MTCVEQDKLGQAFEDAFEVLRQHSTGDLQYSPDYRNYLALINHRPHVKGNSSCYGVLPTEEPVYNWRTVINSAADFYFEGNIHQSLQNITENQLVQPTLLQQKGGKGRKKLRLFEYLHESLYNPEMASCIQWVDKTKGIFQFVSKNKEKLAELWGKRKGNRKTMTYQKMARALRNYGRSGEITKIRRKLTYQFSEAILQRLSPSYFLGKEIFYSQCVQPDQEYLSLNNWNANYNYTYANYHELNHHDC
Summary of the method: as §1

ELF4 = ELF4 (Homo sapiens, UniProt Q99607 1-663); settings: protein: recombinant; tags: N-terminal GST; dsDNA, one strand shown
ELF4, sequence (Q99607 whole entry): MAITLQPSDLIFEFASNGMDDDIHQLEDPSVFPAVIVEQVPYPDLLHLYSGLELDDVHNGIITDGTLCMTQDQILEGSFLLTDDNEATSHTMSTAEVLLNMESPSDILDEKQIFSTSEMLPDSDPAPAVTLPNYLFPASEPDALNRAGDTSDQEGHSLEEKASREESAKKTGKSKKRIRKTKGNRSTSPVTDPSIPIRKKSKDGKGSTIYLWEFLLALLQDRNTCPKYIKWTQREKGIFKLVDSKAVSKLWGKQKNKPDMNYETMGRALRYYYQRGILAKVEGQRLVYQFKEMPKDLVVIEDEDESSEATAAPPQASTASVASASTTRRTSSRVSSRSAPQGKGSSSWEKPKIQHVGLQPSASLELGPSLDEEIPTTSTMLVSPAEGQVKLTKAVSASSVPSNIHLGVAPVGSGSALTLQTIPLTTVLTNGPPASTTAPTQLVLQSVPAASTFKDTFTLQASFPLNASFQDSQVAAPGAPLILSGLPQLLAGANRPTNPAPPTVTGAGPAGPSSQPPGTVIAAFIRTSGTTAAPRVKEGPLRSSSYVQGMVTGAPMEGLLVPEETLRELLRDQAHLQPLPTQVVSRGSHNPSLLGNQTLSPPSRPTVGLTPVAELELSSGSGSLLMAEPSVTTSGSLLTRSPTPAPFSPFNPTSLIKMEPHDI
Summary of the method: as §1

ELK4 = target: T2, ELK4 (Homo sapiens, UniProt P28324-2 1-405); settings: protein: recombinant; tags: N-terminal GST; dsDNA, one strand shown
T2 sequence: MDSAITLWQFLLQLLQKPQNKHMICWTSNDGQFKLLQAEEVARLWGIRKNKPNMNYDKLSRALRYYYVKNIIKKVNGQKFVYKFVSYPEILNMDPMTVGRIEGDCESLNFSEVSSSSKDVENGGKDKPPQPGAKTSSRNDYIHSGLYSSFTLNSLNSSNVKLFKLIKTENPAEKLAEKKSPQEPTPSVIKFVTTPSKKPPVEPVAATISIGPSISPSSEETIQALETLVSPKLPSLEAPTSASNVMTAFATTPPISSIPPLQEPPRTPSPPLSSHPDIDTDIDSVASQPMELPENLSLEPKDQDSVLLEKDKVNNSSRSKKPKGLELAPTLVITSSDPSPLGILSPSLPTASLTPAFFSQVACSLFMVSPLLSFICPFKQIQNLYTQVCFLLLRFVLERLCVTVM
Summary of the method: as §1

ETV2 = target: T3, ETV2 (Homo sapiens, UniProt O00321 1-342); settings: protein: recombinant; tags: N-terminal GST; dsDNA, one strand shown
T3 sequence: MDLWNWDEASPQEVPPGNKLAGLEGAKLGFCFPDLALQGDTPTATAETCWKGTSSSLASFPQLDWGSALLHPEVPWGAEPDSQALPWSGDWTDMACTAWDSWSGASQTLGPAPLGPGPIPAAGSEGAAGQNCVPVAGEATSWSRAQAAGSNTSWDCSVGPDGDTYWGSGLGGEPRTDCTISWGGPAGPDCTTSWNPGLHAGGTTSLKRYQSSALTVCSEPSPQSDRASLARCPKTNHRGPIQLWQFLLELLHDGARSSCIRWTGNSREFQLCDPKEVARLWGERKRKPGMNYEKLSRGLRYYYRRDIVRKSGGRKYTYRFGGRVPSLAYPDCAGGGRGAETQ
Summary of the method: as §1

ELF3 = target: T4, ELF3 (Homo sapiens, UniProt P78545 1-371); settings: protein: recombinant; tags: N-terminal GST; dsDNA, one strand shown
T4 sequence: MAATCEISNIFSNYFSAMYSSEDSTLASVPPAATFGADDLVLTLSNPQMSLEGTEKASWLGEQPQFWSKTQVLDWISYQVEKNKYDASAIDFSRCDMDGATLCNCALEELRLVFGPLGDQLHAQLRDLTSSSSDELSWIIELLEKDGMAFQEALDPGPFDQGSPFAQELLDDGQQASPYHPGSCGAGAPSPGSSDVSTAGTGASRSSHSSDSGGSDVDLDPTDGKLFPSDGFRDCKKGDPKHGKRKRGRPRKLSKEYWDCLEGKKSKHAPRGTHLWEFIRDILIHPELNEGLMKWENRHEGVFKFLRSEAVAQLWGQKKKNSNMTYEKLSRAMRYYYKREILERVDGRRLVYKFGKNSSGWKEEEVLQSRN
Summary of the method: as §1

ETV1 = ETV1 (Homo sapiens, UniProt P50549 1-477); settings: protein: recombinant; tags: N-terminal GST; dsDNA, one strand shown
ETV1, sequence (P50549 whole entry): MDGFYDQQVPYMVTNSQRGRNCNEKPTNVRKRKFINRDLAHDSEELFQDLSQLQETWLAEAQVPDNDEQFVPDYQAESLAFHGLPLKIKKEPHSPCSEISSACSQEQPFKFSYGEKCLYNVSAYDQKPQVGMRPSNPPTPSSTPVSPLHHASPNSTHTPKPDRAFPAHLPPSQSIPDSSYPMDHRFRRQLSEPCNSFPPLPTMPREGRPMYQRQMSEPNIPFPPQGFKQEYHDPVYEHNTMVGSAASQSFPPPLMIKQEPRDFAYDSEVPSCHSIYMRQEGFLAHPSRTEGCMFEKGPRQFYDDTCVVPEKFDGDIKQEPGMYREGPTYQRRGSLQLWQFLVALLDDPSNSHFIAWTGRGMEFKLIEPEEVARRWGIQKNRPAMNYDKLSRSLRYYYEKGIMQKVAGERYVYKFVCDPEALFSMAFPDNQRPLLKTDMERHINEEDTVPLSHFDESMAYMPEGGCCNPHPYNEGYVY
Summary of the method: as §1

ERF = target: T5, ERF (Homo sapiens, UniProt P50548 1-548); settings: protein: recombinant; tags: N-terminal GST; dsDNA, one strand shown
T5 sequence: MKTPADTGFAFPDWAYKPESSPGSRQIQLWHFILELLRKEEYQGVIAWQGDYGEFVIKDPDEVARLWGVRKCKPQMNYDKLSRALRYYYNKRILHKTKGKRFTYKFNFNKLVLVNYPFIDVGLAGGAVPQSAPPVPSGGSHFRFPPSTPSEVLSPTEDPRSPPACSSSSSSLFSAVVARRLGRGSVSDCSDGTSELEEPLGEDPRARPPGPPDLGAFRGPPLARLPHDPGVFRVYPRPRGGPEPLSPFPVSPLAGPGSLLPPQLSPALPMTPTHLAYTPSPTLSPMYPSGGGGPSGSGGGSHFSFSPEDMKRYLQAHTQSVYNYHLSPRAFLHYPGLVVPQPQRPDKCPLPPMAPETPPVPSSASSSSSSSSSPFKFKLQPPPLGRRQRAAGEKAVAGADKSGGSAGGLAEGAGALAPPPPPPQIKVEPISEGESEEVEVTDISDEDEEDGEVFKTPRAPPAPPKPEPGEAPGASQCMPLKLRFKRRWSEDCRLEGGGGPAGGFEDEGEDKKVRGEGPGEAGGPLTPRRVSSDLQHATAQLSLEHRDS
Summary of the method: as §1

ETV3L = target: T6, ETV3L (Homo sapiens, UniProt Q6ZN32 1-361); settings: protein: recombinant; tags: N-terminal GST; dsDNA, one strand shown
T6 sequence: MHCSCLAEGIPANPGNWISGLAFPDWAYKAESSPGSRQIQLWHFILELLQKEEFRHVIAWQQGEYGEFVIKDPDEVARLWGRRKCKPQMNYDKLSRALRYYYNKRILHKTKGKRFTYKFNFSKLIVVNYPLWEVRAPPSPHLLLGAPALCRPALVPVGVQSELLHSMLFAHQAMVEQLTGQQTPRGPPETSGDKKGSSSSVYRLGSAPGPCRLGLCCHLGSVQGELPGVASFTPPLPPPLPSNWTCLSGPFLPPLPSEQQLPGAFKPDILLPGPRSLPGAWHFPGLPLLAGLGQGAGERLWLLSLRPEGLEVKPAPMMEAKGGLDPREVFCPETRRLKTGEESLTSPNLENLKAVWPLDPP
Summary of the method: as §1

ETS2 = target: T7, ETS2 (Homo sapiens, UniProt P15036 1-469); settings: protein: recombinant; tags: N-terminal GST; dsDNA, one strand shown
T7 sequence: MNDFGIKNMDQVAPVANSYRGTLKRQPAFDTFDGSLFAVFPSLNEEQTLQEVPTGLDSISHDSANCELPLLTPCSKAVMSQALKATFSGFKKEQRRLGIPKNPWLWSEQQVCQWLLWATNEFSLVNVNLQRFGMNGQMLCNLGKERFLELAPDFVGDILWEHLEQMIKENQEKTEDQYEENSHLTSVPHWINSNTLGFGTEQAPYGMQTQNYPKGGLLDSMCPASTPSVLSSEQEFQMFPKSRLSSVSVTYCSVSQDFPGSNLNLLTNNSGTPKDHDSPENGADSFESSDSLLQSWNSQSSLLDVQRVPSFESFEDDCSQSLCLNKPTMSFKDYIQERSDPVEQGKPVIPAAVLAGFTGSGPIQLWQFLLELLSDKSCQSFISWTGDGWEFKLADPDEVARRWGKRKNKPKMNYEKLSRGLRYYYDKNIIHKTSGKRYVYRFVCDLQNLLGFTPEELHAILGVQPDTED
Summary of the method: as §1

ETV7 = target: T8, ETV7 (Homo sapiens, UniProt Q9Y603 1-341); settings: protein: recombinant; tags: N-terminal GST; dsDNA, one strand shown
T8 sequence: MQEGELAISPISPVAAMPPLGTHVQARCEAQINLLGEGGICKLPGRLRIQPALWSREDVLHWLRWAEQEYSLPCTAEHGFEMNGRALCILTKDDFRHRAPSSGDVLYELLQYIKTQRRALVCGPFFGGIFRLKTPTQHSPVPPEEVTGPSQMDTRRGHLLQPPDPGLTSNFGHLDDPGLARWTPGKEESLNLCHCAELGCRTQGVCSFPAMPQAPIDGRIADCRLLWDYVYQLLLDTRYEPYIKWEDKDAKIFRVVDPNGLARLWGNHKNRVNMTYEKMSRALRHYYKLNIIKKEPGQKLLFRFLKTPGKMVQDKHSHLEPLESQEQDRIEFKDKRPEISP
Summary of the method: as §1

ELF5 = target: T9, ELF5 (Homo sapiens, UniProt Q9UKW6-2 1-255); settings: protein: recombinant; tags: N-terminal GST; dsDNA, one strand shown
T9 sequence: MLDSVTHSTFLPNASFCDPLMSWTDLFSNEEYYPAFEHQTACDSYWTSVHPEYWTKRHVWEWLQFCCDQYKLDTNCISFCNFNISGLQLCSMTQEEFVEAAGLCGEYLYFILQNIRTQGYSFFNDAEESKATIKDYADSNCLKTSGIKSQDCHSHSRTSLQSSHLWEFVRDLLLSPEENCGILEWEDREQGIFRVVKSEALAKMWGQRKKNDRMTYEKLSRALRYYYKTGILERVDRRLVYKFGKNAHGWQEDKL
Summary of the method: as §1

ETV3 = target: T10, ETV3 (Homo sapiens, UniProt P41162-2 1-143); settings: protein: recombinant; tags: N-terminal GST; dsDNA, one strand shown
T10 sequence: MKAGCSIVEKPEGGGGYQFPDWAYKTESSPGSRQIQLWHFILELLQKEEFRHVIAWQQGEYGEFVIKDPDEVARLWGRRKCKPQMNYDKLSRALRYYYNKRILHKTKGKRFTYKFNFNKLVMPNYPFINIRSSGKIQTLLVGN
Summary of the method: as §1

FEV = target: T11, FEV (Homo sapiens, UniProt Q99581 1-238); settings: protein: recombinant; tags: N-terminal GST; dsDNA, one strand shown
T11 sequence: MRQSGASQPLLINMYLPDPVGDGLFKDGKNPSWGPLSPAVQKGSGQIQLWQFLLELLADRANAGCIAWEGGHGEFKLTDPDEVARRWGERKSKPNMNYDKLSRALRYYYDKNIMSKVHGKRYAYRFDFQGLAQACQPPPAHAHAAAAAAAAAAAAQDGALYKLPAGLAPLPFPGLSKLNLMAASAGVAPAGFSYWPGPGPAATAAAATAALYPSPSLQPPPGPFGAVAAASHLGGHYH
Summary of the method: as §1

SPDEF = target: T12, SPDEF (Homo sapiens, UniProt O95238 1-335); settings: protein: recombinant; tags: N-terminal GST; dsDNA, one strand shown
T12 sequence: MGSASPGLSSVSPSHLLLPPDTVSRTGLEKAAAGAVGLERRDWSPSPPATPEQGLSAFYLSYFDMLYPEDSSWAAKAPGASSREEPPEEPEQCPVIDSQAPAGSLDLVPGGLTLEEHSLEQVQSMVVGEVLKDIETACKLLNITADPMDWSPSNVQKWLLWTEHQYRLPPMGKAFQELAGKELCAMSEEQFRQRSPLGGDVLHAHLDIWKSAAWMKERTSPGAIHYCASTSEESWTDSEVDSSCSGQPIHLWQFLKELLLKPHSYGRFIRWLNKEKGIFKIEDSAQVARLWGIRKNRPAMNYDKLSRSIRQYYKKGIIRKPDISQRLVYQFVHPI
Summary of the method: as §1

ETV6 = ETV6 (Homo sapiens, UniProt P41212 1-452); settings: protein: recombinant; tags: N-terminal GST; dsDNA, one strand shown
ETV6, sequence (P41212 whole entry): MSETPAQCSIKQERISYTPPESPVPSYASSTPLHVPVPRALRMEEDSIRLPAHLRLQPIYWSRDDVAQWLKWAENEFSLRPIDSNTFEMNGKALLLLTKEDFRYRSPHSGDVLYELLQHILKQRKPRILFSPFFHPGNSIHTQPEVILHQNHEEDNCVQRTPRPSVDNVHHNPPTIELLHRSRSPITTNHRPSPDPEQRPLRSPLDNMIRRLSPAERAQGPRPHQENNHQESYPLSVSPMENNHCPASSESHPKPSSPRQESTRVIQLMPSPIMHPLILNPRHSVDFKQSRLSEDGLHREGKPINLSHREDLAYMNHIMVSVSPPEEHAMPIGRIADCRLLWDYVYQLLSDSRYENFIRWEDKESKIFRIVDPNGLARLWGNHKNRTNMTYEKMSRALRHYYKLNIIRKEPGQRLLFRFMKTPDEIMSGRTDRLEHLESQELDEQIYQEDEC
Summary of the method: as §1

## TGGTAG
ETV5
  binding signal: 1.07 fold enrichment (6-mer frequency, TF over GST control)
HSF1
  binding signal: 1.06 fold enrichment (6-mer frequency, TF over GST control)
SPIC
  binding signal: 1.08 fold enrichment (6-mer frequency, TF over GST control)
ELF4
  binding signal: 1.11 fold enrichment (6-mer frequency, TF over GST control)
ELK4
  binding signal: 1.37 fold enrichment (6-mer frequency, TF over GST control)
ETV2
  binding signal: 1.04 fold enrichment (6-mer frequency, TF over GST control)
ELF3
  binding signal: 1.13 fold enrichment (6-mer frequency, TF over GST control)
ETV1
  binding signal: 1.05 fold enrichment (6-mer frequency, TF over GST control)
ERF
  binding signal: 1.11 fold enrichment (6-mer frequency, TF over GST control)
ETV3L
  binding signal: 1.02 fold enrichment (6-mer frequency, TF over GST control)
ETS2
  binding signal: 1.04 fold enrichment (6-mer frequency, TF over GST control)
ETV7
  binding signal: 1.18 fold enrichment (6-mer frequency, TF over GST control)
ELF5
  binding signal: 1.1 fold enrichment (6-mer frequency, TF over GST control)
ETV3
  binding signal: 1.1 fold enrichment (6-mer frequency, TF over GST control)

## CACGCG
FEV
  binding signal: 1.16 fold enrichment (6-mer frequency, TF over GST control)
ETV5
  binding signal: 1.04 fold enrichment (6-mer frequency, TF over GST control)
HSF1
  binding signal: 1.1 fold enrichment (6-mer frequency, TF over GST control)
SPIC
  binding signal: 1.29 fold enrichment (6-mer frequency, TF over GST control)
ELF4
  binding signal: 1.2 fold enrichment (6-mer frequency, TF over GST control)
ELK4
  binding signal: 1.24 fold enrichment (6-mer frequency, TF over GST control)
ETV2
  binding signal: 1.18 fold enrichment (6-mer frequency, TF over GST control)
ELF3
  binding signal: 1.08 fold enrichment (6-mer frequency, TF over GST control)
ETV1
  binding signal: 1.09 fold enrichment (6-mer frequency, TF over GST control)
ETV3L
  binding signal: 1.22 fold enrichment (6-mer frequency, TF over GST control)
ETS2
  binding signal: 1.13 fold enrichment (6-mer frequency, TF over GST control)
SPDEF
  binding signal: 1.23 fold enrichment (6-mer frequency, TF over GST control)
ETV7
  binding signal: 1.13 fold enrichment (6-mer frequency, TF over GST control)
ELF5
  binding signal: 1.17 fold enrichment (6-mer frequency, TF over GST control)
ETV3
  binding signal: 1.09 fold enrichment (6-mer frequency, TF over GST control)
ETV6
  binding signal: 1.18 fold enrichment (6-mer frequency, TF over GST control)
